Shown are actives, neighbours in structure and some others; about 4.6% of the full set was active somewhere.
TIM10 inh: TIM10 yeast growth inhibition. S. cerevisiae TIM10 strain growth, BacTiter-Glo luminescence, 24 h. inhibition, % at 10 µM. actives 1.4% (n = 330,000);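 active = inhibition of 40% or more at the single tested concentration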;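 note: wild-type TIM10 isogenic control strain grown at permissive 25 °C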
SKKanGAS inh: inhibitors of SKKanGAS S. pyogenes growth in kanamycin (SK-promoter or general growth effect); BacTiter-Glo, 6 h; AID 1662; inhibition, % at 7.5 µM; actives 1.3% (n = 300,000);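 active = mean replicate score, as percent of positive control median, at least 50; inconclusive = mean below 50 but one replicate at or above 50; inactive = mean and every replicate below 50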;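 note: strain carries kanamycin resistance gene driven by streptokinase promoter and grows in 40 µg/ml kanamycin; loss of luminescence reflects streptokinase promoter inhibition or plain growth inhibition; 0% = median of DMSO wells and 100% = positive control at its reference dose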
tim23-1 inh: growth inhibitors of tim23-1 mutant yeast | S. cerevisiae tim23-1 growth, BacTiter-Glo luminescence, 24 h | inhibition, % at 20 µM | actives 1.3% (n = 330,000) | AID 463212;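 active = growth inhibition of the mutant yeast at or above 50%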;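 note: temperature-sensitive mutant grown at 25 °C; plate controls were DMSO-treated mutant yeast for no effect and medium wells lacking yeast for full effect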
NLRP3 yeast inh: NALP3 inhibition in yeast; Yeast reconstituted NLRP3/ASC/caspase-1, beta-gal luminescence, 24 h; inhibition, % at 10 µM; actives 0.39% (n = 330,000); AID 2825;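 active = inhibition of 50% or more; inactive = inhibition below 50%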;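 note: plate controls were induced DMSO wells for no effect and uninduced yeast grown without galactose for full effect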
tim10-1 inh: tim10-1 yeast growth inhibition; AID 463190; inhibition, % at 20 µM; S. cerevisiae tim10-1 ts strain growth, BacTiter-Glo, 24 h; actives 2.2% (n = 330,000);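 active = inhibition of at least 40%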;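 note: mutant grown at 25 °C; 0% = DMSO wells with yeast and 100% = wells holding no yeast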
tim10-1 confirm: confirmation of tim10-1 mutant yeast growth inhibitors | shares compounds with tim10-1 inh | S. cerevisiae tim10-1 ts strain growth, BacTiter-Glo, 24 h | inhibition, % at 20 µM | actives 56% (n = 7,400) | AID 463213;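 active = inhibition of yeast growth at or above a set limit in either of two repeat tests at 20 µM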;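 note: tim10-1 mutant grown at permissive 25 °C to find synthetic lethal compounds; 0% = DMSO yeast wells and 100% = medium wells without yeast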
TIM10 conf: confirmation of TIM10 yeast growth inhibitors | shares compounds with TIM10 inh | S. cerevisiae tim10 strain growth, BacTiter-Glo luminescence, 24 h | inhibition, % at 10 µM | actives 63% (n = 4,600);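 active = inhibition of yeast growth at or above a set limit in either of two replicates at 10 µM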;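 note: this counterscreen used the strain with wild-type TIM10; 0% = yeast with DMSO and 100% = medium wells lacking yeast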
tim23-1 conf: tim23-1 yeast growth inhibition, confirmed | shares compounds with tim23-1 inh | S. cerevisiae tim23-1 growth, BacTiter-Glo luminescence, 24 h | inhibition, % at 20 µM | actives 83% (n = 4,400) | AID 463218;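 active = inhibition above about 39% in either of two replicate wells at 20 µM, limit read from the data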;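 note: temperature-sensitive tim23-1 mutant grown at 25 °C; 0% = DMSO wells with yeast and 100% = medium wells without yeast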
* hit, by the source's call; ? = inconclusive; · = no result given.

SMILES	TIM10 inh	SKKanGAS inh	tim23-1 inh	NLRP3 yeast inh	tim10-1 inh	tim10-1 confirm	TIM10 conf	tim23-1 conf
CCN(CC)C(c1ccc(F)cc1)c1nnnn1C1CCCCC1 (centres undefined)	25	10	27	21	31	·	·	·
Cc1ccc(NC(=O)CN2C(=O)S/C(=C/c3ccncc3)C2=O)cc1	42*	4	56*	16	45*	42*	43*	51*
Cc1cccc(NNC(N)=S)c1	14	-1	17	3	15	·	·	·
O=C(COc1c(F)c(F)c(C(F)(F)F)c(F)c1F)Nc1ccc(N2CCOCC2)c(Cl)c1	43*	6	41	20	58*	45*	34*	·
CC(NC(=O)c1ccc([N+](=O)[O-])o1)C1CC2CCC1C2 (centres undefined)	63*	·	62*	15	75*	79*	68*	48*
COc1cc(/C=C2\C(=O)ON=C2c2ccc(Cl)cc2)ccc1O	12	-3	39	-3	25	·	·	·
CCN1C(=O)/C(=C2\SC(N3CCOCC3)=NC2=O)c2ccccc21	-8	-7	-13	3	9	·	·	·
Cc1ccc(NC(=O)C/C(N)=N/OC(=O)c2ccccc2)cc1	69*	-5	51*	16	55*	76*	80*	75*
CCN1C(=O)[C@H]2[C@H]3CN=C(SCC(=O)c4ccccc4)N3[C@@](C)(C(=O)OC)[C@H]2C1=O	1	·	26	·	15	·	·	·
CCCCCCCCC/C(=N\O)c1ccccn1	72*	97*	65*	46	48*	17	-3	70*
COC(=O)CCN(c1ccccc1)S(=O)(=O)c1cc(-c2cc(C)no2)ccc1C	-11	1	33	10	39	·	·	·
COc1cc(/C=C/C(=O)OCC(=O)Nc2oc(C)c3c(C)n[nH]c(=O)c23)ccc1OC(F)F	-32	-5	-15	9	-13	·	·	·
CC(C)C(=O)N[C@H]1CCC2C3CC=C4C[C@@H](O)CC[C@]4(C)C3CC[C@@]21C (some centres undefined)	2	·	20	25	11	·	·	·
O=C(Nc1ccncc1)c1cc2ccccc2cc1O	0	25	8	7	0	·	·	·
CCN(Cc1ccccc1)C(c1ccncc1)c1nnnn1C(C)(C)C (centres undefined)	30	-8	53*	3	41*	39*	·	37
O=c1[nH]c(NCCCO)nc2c1C1(CCCC1)Cc1ccccc1-2	9	-11	14	5	10	·	·	·
Clc1ccc(/C(Cc2nc3ccccc3[nH]2)=N\Nc2ccccc2)cc1	56*	90*	53*	31	46*	22	56*	45*
Cc1ccccc1N1CCN(S(=O)(=O)c2ccc3oc(=O)ccc3c2)CC1	42*	-8	68*	16	79*	65*	54*	57*
CC(OC(=O)C1CCN(S(=O)(=O)c2ccc(Cl)cc2)CC1)C(=O)NC1CCCCC1C (centres undefined)	18	0	30	20	28	·	·	·
O=C(N/N=C/c1ccc(OCc2ccc(F)cc2)cc1)c1ccccc1	2	-5	4	14	-19	·	·	·
Cc1ccc(S(=O)(=O)CC(=O)Nc2nc(-c3ccccc3)cs2)cc1	29	2	52*	26	44*	45*	·	47*
COc1ccccc1NC(=O)Nc1ccc(-n2ccc(C(F)(F)F)n2)cc1	30	3	64*	16	54*	50*	·	60*
COC(=O)c1cccc(NS(=O)(=O)c2cccs2)c1C	·	-4	·	·	·	·	·	·
O=C(COC(=O)c1ccc([N+](=O)[O-])o1)NCCc1ccccc1	-157	·	-8	16	-166	·	·	·
COc1cccc(/C=C2\SC(=S)N(CCCC(=O)N3CCCC3)C2=O)c1	33	4	58*	23	42*	23	·	51*
SMILES	TIM10 inh	SKKanGAS inh	tim23-1 inh	NLRP3 yeast inh	tim10-1 inh	tim10-1 confirm	TIM10 conf	tim23-1 conf
CCNC(=O)COC(=O)c1cc(-c2ccc(OC)cc2)nc2ccccc12	20	4	42	26	18	·	·	·
O=c1/c(=C/c2cccc3ccccc23)sc2ncnn12	16	0	69*	3	46*	19	·	74*
CC(C)c1ccc(C2c3[nH]c4ccccc4c3C[C@H]3C(=O)N(c4ccccc4C(=O)N4CCC(C(=O)O)CC4)C(=O)N23)cc1 (some centres undefined)	0	28	12	17	26	·	·	·
Cc1ccc(N=Nc2cc(C)ccc2O)c(C)c1	-3	5	10	14	22	·	·	·
O=S(=O)(c1ccccc1)c1ncc(C(F)(F)F)cc1Cl	23	-5	53*	46	46*	22	·	51*
O=C(O)/C=C/c1cn(-c2ccccc2)nc1-c1cccc([N+](=O)[O-])c1	-8	0	27	12	17	·	·	·
Cc1ccc(C(=O)Nc2ccc(NC(=O)c3cccs3)cc2)cc1[N+](=O)[O-]	-11	-2	-18	4	8	·	·	·
O=C(Cn1c(=O)c2cccn2c2cccnc21)N1CCN(c2ccccc2F)CC1	-8	1	3	18	11	·	·	·
C/C(=N/NS(=O)(=O)c1ccccc1)c1ccc(Cl)cc1	32	-7	13	6	40	20	·	·
O=c1[nH]c2ccccc2c(O)c1SCCO	6	8	4	-5	6	·	·	·
CCCCn1c(N)c(N(CCOC)C(=O)COC(=O)C(C)Oc2ccc(Cl)cc2)c(=O)[nH]c1=O (centres undefined)	19	-1	22	8	-1	·	·	·
Cc1ccc2c(c1)c(C1=c3ccccc3=NC1=O)c(O)n2C	41*	-10	52*	12	50*	33*	50*	64*
O=C(/C=C/c1c(F)cccc1Cl)Nc1ncccn1	14	2	23	13	13	·	·	·
Cc1c(N=Cc2cc(Br)cc(Br)c2O)cccc1C(=O)O	42*	10	83*	28	59*	50*	27	90*
CCOC(=O)c1ccccc1NC(=O)CSc1nnnn1C1CCCCC1	36	-5	53*	-1	43*	19	·	34
CS/C(N)=N/N=C/c1cc(C)ccc1O	25	-14	39	26	-22	·	·	·
CCOC(=O)c1cc(C)n(CCc2ccccc2)c1C	6	-1	15	16	13	·	·	·
OCCOCCNc1ncnc2c1c(-c1ccccc1)cn2-c1ccccc1	26	-6	50*	18	47*	4	·	46*
